Screen size: about 30,000 compounds; about 240 (0.8%) were called active. The entries come from a sample that favours actives as a whole. Unmarked numbers belong to inactive results.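 The calls were made as follows: active = at 10 µM dose, at least 30% inhibition, measured as corrected fluorescence normalized to stimulator and neutral control wells; inactive = the rest.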

The target of this assay is Protein artemis (Homo sapiens) (UniProt Q96SD1). Description: blockers of Artemis DNA hairpin overhang cleavage – biochemical, fluorescence intensity, FAM/BHQ-1 hairpin substrate, primary screen (AID 686954). As to conditions: recombinant Artemis, quenched FAM hairpin cleavage fluorescence; at 10 µM; active compounds read high.
Chain of Protein artemis (Homo sapiens) (Q96SD1 whole entry, looked up): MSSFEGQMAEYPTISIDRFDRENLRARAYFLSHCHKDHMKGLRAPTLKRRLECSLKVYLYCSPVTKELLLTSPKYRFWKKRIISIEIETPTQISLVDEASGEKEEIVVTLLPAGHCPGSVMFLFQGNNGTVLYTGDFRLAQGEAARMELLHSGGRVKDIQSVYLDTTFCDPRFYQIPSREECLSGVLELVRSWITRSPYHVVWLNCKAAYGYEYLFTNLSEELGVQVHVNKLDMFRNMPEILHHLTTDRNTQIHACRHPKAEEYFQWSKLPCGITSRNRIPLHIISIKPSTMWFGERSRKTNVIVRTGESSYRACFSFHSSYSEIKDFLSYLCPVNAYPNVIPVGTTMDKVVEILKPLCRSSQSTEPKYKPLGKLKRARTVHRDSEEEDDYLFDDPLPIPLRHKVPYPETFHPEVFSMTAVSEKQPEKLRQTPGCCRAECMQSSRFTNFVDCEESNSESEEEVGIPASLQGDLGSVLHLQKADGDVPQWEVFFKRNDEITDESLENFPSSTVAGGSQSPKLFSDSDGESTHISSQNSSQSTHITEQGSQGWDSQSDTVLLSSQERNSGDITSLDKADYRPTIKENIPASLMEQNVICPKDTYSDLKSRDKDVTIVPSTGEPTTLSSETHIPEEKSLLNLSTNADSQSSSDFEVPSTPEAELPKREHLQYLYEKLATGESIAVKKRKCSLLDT
One may read the inhibition as the relative decrease from the control value, in per cent. For the molecule `O=C(Nc1nnc(SCc2ccccc2)s1)c1ccco1`, the inhibition is 12.4%. Then `O=C(c1ccccc1)C(Cn1cncn1)C(Sc1ccccc1)c1ccccc1` (centres undefined), with 7.82%; and `Cc1nnc(SCC(=O)NCCOc2ccc(Cl)cc2)n1-c1ccccc1`, with -3.78%. Then `Cc1c(Cl)c([N+](=O)[O-])nn1Cc1ccc(C(=O)N/N=C\c2cc(Cl)ccc2O)o1`, with 31% (active); and `COc1cc(C(=S)N2CCOCC2)cc(OC)c1OC(=O)c1cc([N+](=O)[O-])cc([N+](=O)[O-])c1`, with 5.88%; and `CCN1CCN(C(=O)C2(NC(=O)Nc3cccc(F)c3)CCCCC2)CC1`, with -5.76%.

As to `O=c1c2ccccc2nc2n1C(CSc1ccc(F)cc1)CN2` (centres undefined), the inhibition is -16.9%. With `CCOC(=O)C(=CNc1cccc(C)n1)C(=O)OCC` the figure was -3.58%. Then `CCOC(=O)C(=O)Nc1nc(-c2ccccc2)c(CC)s1`, with 2.06%; and `COCCNc1nc(-n2nc(C)cc2C)nc2sc3c(c12)CCCC3`, with 52.7% (active). `NC(=O)c1ccccc1NC(=O)c1ccccc1F`: the inhibition is 3.21%.

`O=C(/C=C/Nc1ccccc1OC(F)(F)F)C(F)(F)F`: the inhibition is -11.1%. With `O=C(COc1ccc(/C=N/NS(=O)(=O)c2ccccc2)cc1)NCCc1ccccc1` the figure was 5.78%; with `Nc1c(-c2ccc(F)cc2)cnn1C1CCS(=O)(=O)C1` (centres undefined), -12.3%. With `O=C(/C=C/c1ccccc1)c1ccoc1` the figure was -1.46%. As to `CCN(CC)Cc1cc(C(C)=O)ccc1O`, the inhibition is -4.35%. Then `Cc1cc(-c2ccccc2)n2nc(C)c(-c3ccccc3)c2n1`, with -3.76%; and `CCCc1ccc(OCc2ccc(C(=O)N/N=C/c3cccc([N+](=O)[O-])c3)o2)c(OC)c1`, with -9.45%. For the molecule `CCC(C)NC(=O)c1cc(Cl)ccc1OC` (centres undefined), the inhibition is 1.25%.

Consider `COc1ccc(C(=O)N2CC3(C)CC2CC(C)(C)C3)cc1OC` (centres undefined), for which the inhibition was -3.98%. `CCOc1cc(C(=S)N2CCOCC2)ccc1O`: the inhibition was 44.1% (active). Then `COc1ccc(OC)c(Nc2nc(-c3ccc(O)c(O)c3)cs2)c1`, with 42.1% (active).

Regarding `Cc1ccc2[nH]c3c(=O)n(Cc4ccccn4)cnc3c2c1`, the inhibition is 3.97%. Then `CCOC(=O)c1nc(Nc2ccc(C(=O)OC)cc2)c2ccccc2n1`, with -0.44%; and `CNS(=O)(=O)c1cnccc1N1CCN(c2cccc(C)c2)CC1`, with 2.37%; and `O=C(/C=N/O)Nc1ccccc1`, with 16.8%. Turning to `COc1ccc(/C(O)=C2/C(=O)C(=O)N(CC3CCCO3)C2c2ccc(OC)c(OC)c2)cc1` (centres undefined), the inhibition is -5.65%. Consider `Clc1cccc(-c2nc3nc4ccccc4nc3n2Cc2ccco2)c1`, for which the inhibition was 27%. Then `COC(=O)C(C(=O)Nc1cccc(C)n1)C1CCCCCC1` (centres undefined), with -2.41%; and `CC(C)NC(=O)C(=O)NCCCOC(C)C`, with -3.28%. Consider `Cc1ccccc1OC(=O)Cn1c(C(F)(F)F)nc2ccccc21`, for which the inhibition is 1.38%. In the case of `CCOC(=O)Nc1sc(C(=O)N(C)C)c(C)c1C(=O)OCC`, the inhibition was 7.1%. Regarding `O=C(COc1cc(Cl)c(Cl)cc1Cl)NC(=O)NC1CCCC1`, the inhibition is 5.4%. Turning to `C=CCn1c(SCC(=O)c2c(N)n(C)c(=O)n(C)c2=O)nc2sc(CC)cc2c1=O`, the inhibition is 9.01%. Regarding `C=CCNc1cnn(-c2ccc(C)cc2)c(=O)c1Cl`, the inhibition was 3.95%. With `O=C(O)C1CCN1C1CCCCC1` (centres undefined) the figure was 0.02%; with `COc1ccc(/C=C2/S/C(=N/N=C3\CC4CCC3(C)C4(C)C)NC2=O)cc1` (centres undefined), 7.63%.

Take `CCN(CC)CCN1C(=O)C(=O)/C(=C(/O)c2ccccc2)C1c1ccccc1F` (centres undefined): the inhibition was 3.66%.

Regarding `S=C(NCCC1=CCCCC1)Nc1ccccc1`, the inhibition was 3.85%.

In the case of `Cc1ccc(/C=N/NC(=O)C(NC(=O)c2ccccc2)c2n[nH]c(=O)c3ccccc23)cc1` (centres undefined), the inhibition is 10.5%. Turning to `Cc1cc(N2C(=O)C(=O)/C(=C(/O)c3ccc(Cl)cc3)C2c2cccc(Br)c2)no1` (centres undefined), the inhibition was 40% (active). With `CCCCOC(=O)Cn1c(=O)n(CC(=O)OCCCC)c2cc(C)ccc21` the figure was 6.83%; with `CCN1CCN(C(=O)/C=C\C(=O)O)CC1`, 0.01%.

For `COc1ccc(C2C(C(C)=O)=C(O)C(=O)N2c2nccs2)cc1` (centres undefined), the inhibition was -6.55%. For `CC(=O)Oc1ccc(NC(=O)CCC2CCCCC2)c(C(=O)O)c1`, the inhibition was -1.44%. With `Cc1ccc(OCCCC(=O)N2CCOCC2)c(C)c1` the figure was -3.31%; with `CCNc1nc(N)nc(-c2cc(Cl)ccc2OC)n1`, -15.5%; with `CC(C)Oc1ccc(C(=O)NC(C)(C)CO)cc1`, 1.84%.

Turning to `CC1CCc2c(c3ccccc3[nH]c2=O)O1` (centres undefined), the inhibition is 13.8%.

Consider `CCOC(=O)N1CCN(C(=O)CN(C2CCCCC2)S(C)(=O)=O)CC1`, for which the inhibition is -1.82%.

With `CC(C)C(c1nnnn1CCc1ccccc1)N1CCN(C(=O)c2ccco2)CC1` (centres undefined), the inhibition was -0.73%. With `CN(C)CCNC(=O)Nc1cccc(Cl)c1Cl`, the inhibition was -0.2%. Consider `Cc1nn2c3ccccc3nc2n(C)c1=O`, for which the inhibition was 0.11%. With `Cc1ccccc1NC(=S)Nc1cccc([N+](=O)[O-])c1` the figure was 2.56%.

For the origin of these results see PubChem BioAssay AID686954 (Sanford-Burnham Center for Chemical Genomics, 2013).
